The entries come from a sample that favours hits as a whole.
TTR transcr act – increases transthyretin transcription. SH-SY5Y TTR promoter Gaussia luciferase, luminescence; 100% = recombinant luciferase protein wells. activation, % at 16.7 µM. 92,000 compounds, 1.3% hits. AID 1117267;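 active = activation above the mean of all tested compounds plus 3 SD, cut at about 9.5% in these data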;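 note: cells exposed to compounds for one day before reading; 0% = median of all test compound wells on the plate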
HuH7 TTR inh – decreases TTR transcription in HuH7 cells in activator counter-screen; inhibition, % at 16.7 µM; AID 1117279; 1,100 compounds, 4% hits; HuH7 TTR promoter-Gaussia luciferase reporter, luminescence; shares compounds with TTR transcr act;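 active = average inhibition above the solvent-only control wells' mean plus 3 SD, cut at about 15% in these data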;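 note: 0% = cells with DMSO only and 100% = cells with inhibitor control FD; inhibitors lower well luminescence so higher value means more inhibition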
TTR act confirm – human TTR transcription activation, confirmation; shares compounds with TTR transcr act; SHSY5Y TTR promoter Gaussia luciferase, luminescence; 100% = purified Lucia enzyme wells, no cells; activation, % at 16.7 µM; 1,100 tested, under 10 active; AID 1117280;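 active = mean activation above a set limit taken from the earlier primary screen, cut at about 11% in these data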;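 note: 0% = DMSO-treated cells and 100% = recombinant Lucia luciferase without cells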
* = called active by the depositor.

SMILES | TTR transcr act | others
CCN1CCN(Cc2cc(C(C)(C)C)c(O)c(C(C)(C)C)c2)CC1 | -0.4
CCC1(c2ccc(-c3ccccc3)cc2)C(=O)NC(=O)NC1=O | 0.4
c1cnc(OCCN2CC2)cn1 | 2.5
Cc1cccc(N=Cc2c(O)n(-c3ccccc3C)c(=O)[nH]c2=O)c1 | 12.7* | HuH7 TTR inh=2.3;TTR act confirm=-1.5
COC(=O)C1=C(c2ccc(OC(F)(F)F)cc2)C[C@@H]2CC[C@H]1N2C(=O)NC1CC1 | 10.2* | HuH7 TTR inh=-9.4;TTR act confirm=-0.2
O=C(c1cccc(C(F)(F)F)c1)N1C[C@H]2C[C@@H](C1)c1cccc(=O)n1C2 | 2.7
COc1ccc2c3c1OC1C(=O)CC[C@@]4(O)[C@@H](C2)N(C)CC[C@]314 (stereo partly specified) | 1.5
COC(=O)C1=C(c2cc3ccccc3o2)C[C@@H]2CC[C@H]1N2C(=O)NCc1cccc2ccccc12 | 2.3
CCN1CCN(c2ccc(NC(=O)C(C)C)cc2Cl)CC1 | 2.2
O=C1NC(=S)NC(=O)C12C(c1ccccc1)NC(=S)NC2c1ccccc1 (stereo unspecified) | 0.0
O=S(=O)(c1ccc(Cl)cc1Cl)N1CCCC1c1cccnc1 (stereo unspecified) | 3.4
CN(C)C1(CNC(=O)c2ccc(Cl)c(S(=O)(=O)NCc3ccco3)c2)CCCCC1 | 1.2
O=C(c1ccc2c(c1)ncn2C1CCCCC1)N1CCC2(CC1)OCCO2 | -2.1
CCOC(=O)N1CCC(NC(=O)CCc2nc(C3=CCN(C)CC3)no2)CC1 | 10.4* | HuH7 TTR inh=2.0;TTR act confirm=0.0
CC(C(=O)c1c[nH]c2ccccc12)N1CCOCC1 (stereo unspecified) | 2.1
O=C(C(=O)N1CCC2(CC1)OCCO2)c1c[nH]c2ccccc12 | 10.5* | HuH7 TTR inh=-6.6;TTR act confirm=0.1
Cc1ccc2[nH]c(=S)n(-c3cccnc3)c(=O)c2c1 | -1.5
CC(=O)NC(C)Cc1ccccc1 (stereo unspecified) | -1.7
COC(=O)C1=C(c2cc3ccccc3s2)C[C@@H]2CC[C@H]1N2C(=O)NC1CC1 | 9.0
COC(=O)C1=C(c2ccc(OC)c(OC)c2)C[C@@H]2CC[C@H]1N2C(=O)NCCNC(C)=O | -3.2
O=C1CC(=O)N(c2ccc(Cl)cc2)C(=O)N1 | 0.5
O=C1NC(=O)N(c2cccc(Br)c2)C(=O)/C1=C/c1ccsc1 | 0.9
COC12CCC3(CC1C(C)(O)C(C)(C)C)[C@H]1Cc4ccc(OC5OC(C(=O)O)[C@@H](O)C(O)[C@H]5O)c5c4[C@@]3(CCN1CC1CC1)C2O5 (stereo partly specified) | -0.8
Cc1cccn2c(NCC3CCCO3)c(C(C)C)nc12 (stereo unspecified) | 27.0* | HuH7 TTR inh=9.2;TTR act confirm=-0.7
Nc1ncn[nH]1 | -2.9
SMILES | TTR transcr act | others
C/C=C1/CN2C3CC1C(CO)(C(=O)OC)C2Cc1c3n(C)c2ccccc12 (stereo unspecified) | 1.0
Cc1ccccc1-n1c(O)c(/C=N/c2nccs2)c(=O)[nH]c1=O | 0.0
O=C(O)c1c[nH]c2ccc(S(=O)(=O)N(CCCl)CCCl)cc12 | -0.1
CCOC(=O)C(O)(c1ccc(N(CC)C(=O)COc2ccccc2)cc1)C(F)(F)F (stereo unspecified) | 2.2
CCOC1=C(N2CC2)C(=O)C(OCC)=C(N2CC2)C1=O | -0.8
COc1ccc(N=Cc2c(O)n(Cc3cccs3)c(=O)[nH]c2=O)cc1 | -1.8
C#CCOc1ccc2c(c1)c(C(C)=O)c(C)n2Cc1ccccc1 | 2.3
COC(=O)C1=C(c2ccc(F)cc2F)C[C@@H]2CC[C@H]1N2C | 5.4
CC(=O)OC1C=CC2[C@H]3Cc4ccc(O)c5c4[C@@]2(CCN3C)C1O5 (stereo partly specified) | 16.8* | HuH7 TTR inh=-9.4;TTR act confirm=0.1
O=c1[nH]cnc2nc(-c3ccc(N(CCCl)CCCl)cc3)[nH]c12 | 0.0
CCC(C)c1cnc(CC(C)C)c(=O)n1O (stereo unspecified) | 1.4
O=P1(Nc2cccnc2)COc2ccccc2OC1 | -0.9
CCc1ccccc1N1C(=O)CC(=O)NC1=O | 9.8* | HuH7 TTR inh=-7.9;TTR act confirm=0.3
COc1ccc(C(=O)Nc2cccc(S(=O)(=O)NCc3ccco3)c2)cc1 | 10.7* | HuH7 TTR inh=-3.2;TTR act confirm=-0.8
O=C(c1ccccc1)N1CCC2(CC1)OCCO2 | 0.2
CCOc1ccc(N2C(=O)NC(=O)/C(=C\c3ccccc3[N+](=O)[O-])C2=O)cc1 | 1.2
O=C(Cc1ccccc1)OCCN1CCOCC1 | -1.6
O=C(Nc1ccc(F)cc1)N1CC2CC(C1)c1cccc(=O)n1C2 (stereo unspecified) | 0.9
COc1ccc2c(c1O)C13CCN(C)C(C2)C1CCC(=O)C3 (stereo unspecified) | 24.4* | HuH7 TTR inh=-7.7;TTR act confirm=2.6
COC(=O)[C@@H](c1ccccc1)C1CCCCN1 (stereo partly specified) | -2.1
CN1C(=O)C(C2CCCCC2)C(=O)N(C)C1=O | 0.1
CNC(C)Cc1ccccc1 (stereo unspecified) | -1.0
C=CCOC(=O)C1=C(C)OC(N)=C(C#N)C12C(=O)N(CN1CCOCC1)c1ccccc12 (stereo unspecified) | 11.5* | HuH7 TTR inh=-10.8;TTR act confirm=1.4
Cn1c(O)c(C=Nc2ccc(Br)cc2)c(=O)n(C)c1=O | -1.5
O=C1NC(=O)C(Nc2ccc(Cl)c(Cl)c2)C(=O)N1 | -1.1
SMILES | TTR transcr act | others
Brc1ccc(-[n+]2c(-c3ccccc3)cc(-c3ccccc3)cc2-c2ccccc2)cc1 | -9.3
CC(C)=CCN1CC[C@@]2(C)c3cc(O)ccc3CC1C2C (stereo partly specified) | 2.1
CN1CC[C@]23c4c5ccc(O)c4OC2C(O)C=CC3[C@H]1C5 (stereo partly specified) | 2.1
COc1ccc(OC)c(CN2CCCC(C(=O)c3sccc3C)C2)c1 (stereo unspecified) | 0.4
COc1ccc2c3c1OC1[C@H](O)CCC4[C@@H](C2)N(C)CC[C@]314 (stereo partly specified) | 1.1
C=CCN1C(=O)/C(=C/c2cc(C)n(-c3ccccn3)c2C)C(=O)NC1=S | 0.9
COC(=O)C1=C(c2cc3ccccc3s2)C[C@@H]2CC[C@H]1N2C | 14.3*
COc1ccc(OC(=O)N(C)C[C@@H]2OCc3cnnn3CCCC(=O)N([C@@H](C)CO)C[C@H]2C)cc1 | -0.1
O=C1NC(=O)C2(CCN(S(=O)(=O)c3ccccc3)CC2)C(=O)N1 | -1.2
COC(=O)C1=C(c2ccc3ccccc3c2)C[C@@H]2CC[C@H]1N2C | -2.6
CCCNC1=C(C)C(=O)C2=C(C1=O)C(COC(N)=O)[C@]1(OC)C3NC3CN21 (stereo partly specified) | -1.4
COc1ccc(-n2c(C)cc(C(=O)C[N+]34CCN(CC3)CC4)c2C)cc1 | 9.9* | HuH7 TTR inh=-8.4;TTR act confirm=2.7
CC/C(=N\Nc1ccccc1)c1c(O)n(-c2ccc(OC)cc2)c(=O)[nH]c1=O | 0.8
COc1cccc(CN2CCCCC2c2cccnc2)c1 (stereo unspecified) | -1.5
Cc1ccc2cc(CNCCc3ccccc3C)c(=O)[nH]c2c1 | -1.1
Cc1cccc(-n2c(O)c(/C=N/NC(=O)c3ccncc3)c(=O)[nH]c2=O)c1 | 1.7
O=C(N/N=C/c1c(O)n(-c2ccccc2)c(=O)[nH]c1=O)c1ccncc1 | 12.8* | HuH7 TTR inh=-0.3;TTR act confirm=0.5
